Laboratory results reported in PubChem BioAssay.

Tested on: Lefty1
Assay: Lefty1 binders on small-molecule microarrays, primary screen, biochemical, small-molecule microarray, 635/667 nm fluorescence (AID 1139)
Conditions: small-molecule microarray binding, fluorescence 635/667; higher = more signal

In order of rising composite z-score:
1. Cc1ccc(S[C@]2(C(=O)NCCCN(C)C)CC(=O)N(Cc3ccccc3C(F)(F)F)[C@@H]2c2ccc(CO)cc2I)cc1  -1.32
2. COC(=O)[C@@]1(Cc2ccccc2)[C@H]2c3cc(C(=O)N(C)C)n(CCO)c3C[C@H]2CN1C(=O)c1ccccc1  -0.986
3. COC(=O)[C@@]1(Cc2ccc(OC)cc2)[C@H]2c3cc(C(=O)N4CCCC4)n(CCn4cc([N+](=O)[O-])nc4C)c3C[C@H]2CN1C(=O)c1ccccc1  -0.19
4. CCCCCC1=C2CNC(CC(C)C)(C(=O)OC)C=C2C(C)C1=O (stereo unspecified)  -0.145
5. COC(=O)[C@@]1(Cc2ccc(F)cc2)[C@H]2c3cc(C(=O)N(C)C)n(CCc4ccc(O)c(O)c4)c3C[C@H]2CN1C(=O)c1ccccc1  -0.08
6. O=C1C[C@]2(c3ccc([N+](=O)[O-])cc3)C(=O)N(C3CC3)c3cc(CO)ccc3[C@H]2N1C1CCCCC1  -0.0446
7. CC(C)=CCCC(C)=CC(O)C1C=CC2C(=O)NC(=O)C2N1Nc1ccc(Cl)cc1Cl (stereo unspecified)  0.0724
8. O=C1C=C(c2ccccc2)C(=O)C2=C1CC([C@H]1Oc3ccccc3S(=O)(=O)N3CCC[C@@H]13)=CC2  0.132
9. N#Cc1ccc(-c2cccc(=O)o2)cc1  0.249
10. CCN(CC)c1ccc(N2CC=CC34O[C@@H]5C=CCCOC(=O)C5[C@H]3C(=O)N(C(C)CO)[C@@H]4C2=O)cc1 (stereo partly specified)  0.399
11. COC(=O)C[C@H]1O[C@@]2(C[C@@H]1[Si](C)(C)C)C(=O)N(C)c1ccccc12  0.453
12. C=CCC(OC(C)=O)[C@@H]1[C@@H](N(Cc2cc3ccccc3o2)C(=O)c2cccc3ccccc23)c2cc(OCCCO)ccc2N1C(=O)c1ccc2ccccc2n1 (stereo partly specified)  0.496
13. COCCOC(=O)N1C(=O)[C@@]2(c3cc(C#CC4(O)CCCCCC4)ccc31)[C@H](c1ccc(O)cc1)N1[C@H](c3ccccc3)[C@H](c3ccccc3)OC(=O)[C@H]1[C@@H]2C(=O)N1CCCCCCC1  0.851
14. C=CCOC(=O)[C@H]1[C@@H]2C(=O)O[C@@H](c3ccccc3)[C@@H](c3ccccc3)N2[C@@H](c2ccc(OCCOC(=O)[C@@H]3C[C@@H]4C(=O)N[C@@H](CCCC[N+](C)(C)C)C(=O)N4[C@@H]3c3ccc(O)cc3)cc2)[C@]12C(=O)Nc1ccc(I)cc12  1.01
15. C=CCC(OC(C)=O)[C@@H]1[C@@H](N(Cc2ccc(-c3cccc(C(F)(F)F)c3)o2)C(=O)c2ccc(-c3ccccc3)cc2)c2cc(OCCCO)ccc2N1C(=O)c1ccc2ccccc2c1 (stereo partly specified)  1.17
16. COCCOC(=O)N1C(=O)[C@@]2(c3cc(C#CCC(C(=O)OC)C(=O)OC)ccc31)[C@H](C(=O)Nc1nc3ccccc3s1)[C@H]1C(=O)O[C@H](c3ccccc3)[C@H](c3ccccc3)N1[C@@H]2c1ccc(O)cc1  1.29
17. COCCOC(=O)N1C(=O)[C@@]2(c3cc(C#CCCO)ccc31)[C@H](c1ccc(OCCO)cc1)N1[C@H](c3ccccc3)[C@H](c3ccccc3)OC(=O)[C@H]1[C@@H]2C(=O)N1CCCCCCC1  1.33
18. C=C(COC)/C(=C/C[C@@H](OC(C)=O)c1ccccc1OCCO)c1cnc2ccccc2c1  1.54
19. C=CCOC(=O)[C@@H]1[C@H]2C(=O)O[C@H](c3ccccc3)[C@H](c3ccccc3)N2[C@H](c2ccc(OCCOC(=O)[C@H]3C[C@H]4C(=O)N[C@@H](CCCCN(C)C)C(=O)N4[C@H]3c3ccc(O)cc3)cc2)[C@@]12C(=O)Nc1ccc(I)cc12  1.58
20. CN(C)CCCC[C@@H]1NC(=O)[C@H]2C[C@@H](C(=O)O)[C@@H](c3ccc(O)cc3)N2C1=O  1.63

Tested on: wheat germ agglutinin (Triticum aestivum), Alexa647-labelled
Assay: wheat germ agglutinin binders on compound microarrays, profiling panel, artefact control for SMM control-protein annotation, biochemical, small-molecule microarray, 635/667 nm fluorescence (AID 1140);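 note: score merges 667 nm feature emission with signal to noise over triplicate slides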
Conditions: WGA-A647 binding, 635 nm fluorescence, higher = more signal

In order of rising composite z-score:
1. CC(C)(C)N1CC=CC23O[C@@H]4/C=C\CCCOC(=O)C4[C@H]2C(=O)N(CCCO)[C@@H]3C1=O (stereo partly specified)  -1.38
2. Cc1ccc(S[C@]2(C(=O)NCCCN(C)C)CC(=O)N(Cc3ccccc3C(F)(F)F)[C@@H]2c2ccc(CO)cc2I)cc1  -0.193
3. C=CCC(OC(C)=O)[C@@H]1[C@@H](N(Cc2cc3ccccc3o2)C(=O)c2cccc3ccccc23)c2cc(OCCCO)ccc2N1C(=O)c1ccc2ccccc2n1 (stereo partly specified)  -0.0075
4. CCOC(=O)C[C@H]1[C@H](OC(=O)Cc2ccc3c(c2)OCO3)[C@@H](NC(=O)Cc2ccc(OC)cc2)c2cc(OCCCO)ccc2N1C(=O)Cc1ccc(OC)cc1  -0.002
5. C=CCC(OC(C)=O)[C@@H]1[C@@H](N(Cc2ccc(-c3cccc(C(F)(F)F)c3)o2)C(=O)c2ccc(-c3ccccc3)cc2)c2cc(OCCCO)ccc2N1C(=O)c1ccc2ccccc2c1 (stereo partly specified)  0.0415
6. O=C1C[C@]2(c3ccc([N+](=O)[O-])cc3)C(=O)N(C3CC3)c3cc(CO)ccc3[C@H]2N1C1CCCCC1  0.0523
7. COC(=O)C[C@H]1O[C@@]2(C[C@@H]1[Si](C)(C)C)C(=O)N(C)c1ccccc12  0.0729
8. O=C1C=C(c2ccccc2)C(=O)C2=C1CC([C@H]1Oc3ccccc3S(=O)(=O)N3CCC[C@@H]13)=CC2  0.145
9. CCN(CC)c1ccc(N2CC=CC34O[C@@H]5C=CCCOC(=O)C5[C@H]3C(=O)N(C(C)CO)[C@@H]4C2=O)cc1 (stereo partly specified)  0.329
10. C[N+](C)(C)CCCC[C@@H]1NC(=O)[C@H]2C[C@@H](C(=O)NCCCCCNC(=O)CS)[C@@H](c3cccc(OCCO)c3)N2C1=O  0.343
11. CCOC(=O)C[C@H]1[C@H](OC(=O)Cc2ccc3c(c2)OCO3)[C@@H](NC(=O)c2ccc3ccccc3n2)c2cc(OCCCO)ccc2N1C(=O)Cc1ccc(OC)cc1  0.391
12. COc1ccc(C(=O)Nc2ccc3c(c2)[C@@]2(O[C@H](CCO)[C@@H]([Si](C)(C)c4ccc(OC)cc4)[C@@H]2C)C(=O)N3Cc2ccccc2)cc1  0.413
13. O=C(NC1CC1)[C@@H]1c2ccccc2C(=O)N(Cc2cc(C(F)(F)F)cc(C(F)(F)F)c2)[C@H]1c1ccc(CO)cc1  0.416
14. C=CCOC(=O)[C@H]1[C@@H]2C(=O)O[C@@H](c3ccccc3)[C@@H](c3ccccc3)N2[C@@H](c2ccc(OCCOC(=O)[C@@H]3C[C@@H]4C(=O)N[C@@H](CCCC[N+](C)(C)C)C(=O)N4[C@@H]3c3ccc(O)cc3)cc2)[C@]12C(=O)Nc1ccc(I)cc12  0.422
15. N#Cc1ccc(-c2cccc(=O)o2)cc1  0.48
16. COC(=O)[C@@]1(Cc2ccc(F)cc2)[C@H]2c3cc(C(=O)N(C)C)n(CCc4ccc(O)c(O)c4)c3C[C@H]2CN1C(=O)c1ccccc1  0.528
17. C=CCOC(=O)[C@@H]1[C@H]2C(=O)O[C@H](c3ccccc3)[C@H](c3ccccc3)N2[C@H](c2ccc(OCCOC(=O)[C@H]3C[C@H]4C(=O)N[C@@H](CCCCN(C)C)C(=O)N4[C@H]3c3ccc(O)cc3)cc2)[C@@]12C(=O)Nc1ccc(I)cc12  0.538
18. COc1ccc(CCNC(=O)[C@@H]2c3ccccc3C(=O)N(Cc3ccccc3OC)[C@H]2c2ccc(CO)cc2)cc1  0.655
19. COC(=O)[C@@]1(Cc2ccc(OC)cc2)[C@H]2c3cc(C(=O)N4CCCC4)n(Cc4c(CO)[nH]cc(C)c4=O)c3C[C@H]2CN1C(=O)c1ccccc1  0.723
20. COCCOC(=O)N1C(=O)[C@@]2(c3cc(C#CCC(C(=O)OC)C(=O)OC)ccc31)[C@H](C(=O)Nc1nc3ccccc3s1)[C@H]1C(=O)O[C@H](c3ccccc3)[C@H](c3ccccc3)N1[C@@H]2c1ccc(O)cc1  0.762
21. O=C1C2C=CC(C(O)c3cccs3)N(Nc3ccc([N+](=O)[O-])cc3)C2C(=O)N1c1ccccc1 (stereo unspecified)  0.844
22. COC(=O)[C@@]1(Cc2ccccc2)[C@H]2c3cc(C(=O)N4CCCC4)n(Cc4ccc(OC)c(OC)c4)c3C[C@H]2CN1C(=O)c1ccccc1  0.863
23. CC(C)=CCCC(C)=CC(O)C1C=CC2C(=O)NC(=O)C2N1Nc1ccc(Cl)cc1Cl (stereo unspecified)  0.863
24. COCCOC(=O)N1C(=O)[C@@]2(c3cc(C#CC4(O)CCCCCC4)ccc31)[C@H](c1ccc(O)cc1)N1[C@H](c3ccccc3)[C@H](c3ccccc3)OC(=O)[C@H]1[C@@H]2C(=O)N1CCCCCCC1  0.907
25. COC(=O)[C@@]1(Cc2ccc(OC)cc2)[C@H]2c3cc(C(=O)N4CCCC4)n(CCn4cc([N+](=O)[O-])nc4C)c3C[C@H]2CN1C(=O)c1ccccc1  0.907
26. CCCCCC1=C2CNC(CC(C)C)(C(=O)OC)C=C2C(C)C1=O (stereo unspecified)  0.955
27. COCCOC(=O)N1C(=O)[C@@]2(c3cc(C#CCC(C(=O)OC)C(=O)OC)ccc31)[C@H](c1ccc(O)cc1)N1[C@H](c3ccccc3)[C@H](c3ccccc3)OC(=O)[C@H]1[C@@H]2C(=O)Nc1nc2ccccc2s1  0.968
28. [N-]=[N+]=Nc1ccccc1C[C@]1(C(=O)N2CCOCC2)N=C(c2ccc(OCCCO)cc2)O[C@H]1c1ccccc1N=[N+]=[N-]  0.97
29. C=C(/C(=C/C[C@@H](OC(C)=O)c1cccc(OCCO)c1)c1cnc2ccccc2c1)C(C)C  1.07
30. COC(=O)C1=CC(CCCO)=CC(c2cccs2)N(Cc2cc3c(cc2Br)OCO3)C=C1C(=O)OC (stereo unspecified)  1.13
31. O=C1O[C@H](c2ccccc2)[C@H](c2ccccc2)N2[C@H]1[C@@H](C(=O)O)[C@]1(C(=O)Nc3ccc(C#CCCO)cc31)[C@H]2c1ccc(OCCO)cc1  1.17
32. C=C(COC)/C(=C/C[C@@H](OC(C)=O)c1ccccc1OCCO)c1cnc2ccccc2c1  1.2
33. NC(=O)NCC#Cc1ccc2c(c1)[C@]1(C(=O)N2)[C@H](c2ccc(OCCO)cc2)N2[C@H](c3ccccc3)[C@H](c3ccccc3)OC(=O)[C@H]2[C@@H]1C(=O)O  1.22
34. COCCOC(=O)N1C(=O)[C@@]2(c3cc(C#CCCO)ccc31)[C@H](c1ccc(OCCO)cc1)N1[C@H](c3ccccc3)[C@H](c3ccccc3)OC(=O)[C@H]1[C@@H]2C(=O)N1CCCCCCC1  1.32
35. COC(=O)[C@@]1(Cc2ccccc2)[C@H]2c3cc(C(=O)N(C)C)n(CCO)c3C[C@H]2CN1C(=O)c1ccccc1  1.41
36. CN(C)CCCC[C@@H]1NC(=O)[C@H]2C[C@@H](C(=O)O)[C@@H](c3ccc(O)cc3)N2C1=O  1.65
